Consider 35 compounds from PubChem BioAssay AID602396 (The Scripps Research Institute Molecular Screening Center, 2012).

Each structure is given as a SMILES string. The campaign covered roughly 360,000 compounds. About 460 (0.13%) were called active.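 Rule for the calls: active = inhibition above the mean inhibition of all tested compounds plus 3 SD (cut at about 73% in these data); inactive = the rest.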 This excerpt belongs to a sample that is enriched for actives.

Nuclear receptor subfamily 5 group A member 2 (Homo sapiens), sequence (O00482 whole entry, looked up): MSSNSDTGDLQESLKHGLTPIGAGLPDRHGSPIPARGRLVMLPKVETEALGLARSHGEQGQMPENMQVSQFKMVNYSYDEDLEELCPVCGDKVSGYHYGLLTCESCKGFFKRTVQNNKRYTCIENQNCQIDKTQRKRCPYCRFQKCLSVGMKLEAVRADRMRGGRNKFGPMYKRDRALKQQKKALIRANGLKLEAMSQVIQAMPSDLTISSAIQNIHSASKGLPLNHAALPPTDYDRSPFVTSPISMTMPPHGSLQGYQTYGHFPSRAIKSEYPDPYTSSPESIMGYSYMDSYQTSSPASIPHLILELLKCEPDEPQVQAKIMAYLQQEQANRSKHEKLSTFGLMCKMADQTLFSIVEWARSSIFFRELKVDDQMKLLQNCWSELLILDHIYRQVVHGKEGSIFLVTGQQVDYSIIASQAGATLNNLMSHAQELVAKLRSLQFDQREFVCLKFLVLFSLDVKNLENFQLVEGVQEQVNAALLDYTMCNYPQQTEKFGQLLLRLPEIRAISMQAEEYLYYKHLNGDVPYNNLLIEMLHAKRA

This test has as its target Nuclear receptor subfamily 5 group A member 2 (Homo sapiens) (UniProt O00482). The experiment in a line: LRH-1 (NR5A2) inverse agonists, primary screen, cell-based, luminescence, HEK293T, StAR-luciferase reporter (AID 602396).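 Note: 0% = DMSO wells and 100% = reporter-only cells lacking LRH-1.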 The note with it: LRH-1 transfected, 24 h, at 3.6 µM, active compounds read high. On the technique in general: Reporter assays use an easily measured gene product as a stand-in for the process of interest.
`CCC(C)(O)C(=O)OC1C(=O)OC2CC3C(C)=CC(=O)C(O)C3(C)C3C4(O)OCC23C1C(C)C4O` (stereo not given): the inhibition was 98.4% (active). Under `CN(C)c1ccc(/C=C2\CC3C4CC=C5CC(O)CCC5(C)C4CCC3(C)C2=O)cc1` (stereo not given) stands 10.7% (inactive); under `COc1ccccc1N=C1SCCCN1C`, 11.8% (inactive). In the case of `COC1C(O)C(C)OC(OC2CCC3(C=O)C(CCC4C3CCC3(C)C(C5=CC(=O)OC5)CCC43O)C2)C1O` (stereo not given), the inhibition is 104% (active). Under `CN(C)CC1CCCCC1=O` (stereo not given) stands 15.8% (inactive); under `COc1ccc(-c2nn(CCC#N)cc2C(=O)Nc2ccc(C(C)=O)cc2)cc1`, 17.1% (inactive); under `CC(=O)OC1C2(CC3N4C(=O)C5(CO)SSC4(CC31O)C(=O)N5C)OC(C)C(C)(C)C2=O` (stereo not given), 97.6% (active).

In the case of `CN(C)C(=O)Oc1ccc(NC(=O)N2CCOCC2)cc1`, the inhibition was 10.7% (inactive).

On to `CCC(C)n1c(O)c(/C=N/Nc2nc3c(c(=O)n(C)c(=O)n3C)n2C)c(=O)[nH]c1=S` (stereo not given), for which the inhibition is -7.02% (inactive). As for `COC(=O)C1=C(c2ccc(F)cc2F)C[C@@H]2CC[C@H]1N2C(=O)NC1CC1`, the inhibition is 20.8% (inactive). Consider `CCOC(=O)CNC(=O)N1Cc2cc(N3CCCCC3)ccc2-n2nncc2C1`, for which the inhibition was 6.84% (inactive). For the compound `CCOc1ccc(-c2cc(C)[n+](CCN(CC)CC)c(-c3ccc(OCC)cc3)c2)cc1`, the inhibition was 86.7% (active). As to `CC1CCCN1CCC(C(N)=O)(c1ccccc1)c1ccccc1` (stereo not given), the inhibition was -19.5% (inactive). Under `COC(=O)C1=C(c2ccccc2)C[C@@H]2CC[C@H]1N2C(=O)N1CCCCC1` stands 8.33% (inactive); under `CC1=CC(=Cc2sc3ccccc3[n+]2C)C=C(C)O1`, 80.7% (active); under `CC(C)n1c(=O)c(C=Nc2ccc(Br)cc2)c(O)n(Cc2ccco2)c1=O`, 5.59% (inactive).

Regarding `CCCCCCCCCCCCn1ccc(=N)cc1`, the inhibition is 84.1% (active). On to `Cc1ccc(-c2nc3ccccc3c(=O)n2-c2ccc(Br)cn2)cc1`, for which the inhibition was -1.48% (inactive). In the case of `CCOC(=O)C(O)(c1ccc(NC(=O)c2ccco2)c(OC)c1)C(F)(F)F` (stereo not given), the inhibition was 15% (inactive). The figure for `NCC(O)c1ccc(O)cc1` (stereo not given) is -5.8% (inactive); for `CCN(N=Nc1nonc1OC)c1nonc1OC` it is 3.32% (inactive); for `O=C1C2(Cl)C3(Cl)C4(Cl)C(Cl)(Cl)C5(Cl)C3(Cl)C1(Cl)C5(Cl)C24Cl` (stereo not given) it is 0.27% (inactive).

As for `CN(C)C(=O)NC(O)C(Cl)(Cl)Cl` (stereo not given), the inhibition is -10.3% (inactive). The figure for `COCCNC(=O)CN1C2CCC1CC(O)(c1cccnc1)C2` (stereo not given) is 17.3% (inactive). The figure for `O=[N+]([O-])c1ccc(C2C3C(c4ccccc4)=NC4(CCCCC4)N32)cc1` (stereo not given) is 22.7% (inactive).

Regarding `Cc1ccc2c(c1)C1CN(C)CCC1N2C(=O)Cn1nnc(-c2ccccc2F)n1` (stereo not given), the inhibition was -20.9% (inactive). Regarding `Clc1cccc(Cl)c1Cl`, the inhibition is 2.81% (inactive).

Regarding `CCOP(=S)(OCC)SCOC(=O)NCC(=O)OC`, the inhibition is -13.1% (inactive). Under `CC(=O)N1CN2CN(C(C)=O)CC(C(=O)c3ccc(Br)cc3)(C2)C1` stands -11.4% (inactive); under `C[C@]12CC[C@H](O)C[C@H]1CC[C@@H]1C2CC[C@]2(C)[C@@H](C3=CC(=O)OC3)[C@@H](O)C[C@]12O` (stereo not given in full), 88.6% (active); under `COc1ccc(NC(=O)N2Cc3ccccc3-n3nncc3C2)cc1`, -12.7% (inactive).

For `NCCc1ccc(S(=O)(=O)F)cc1`, the inhibition is 12.1% (inactive). Consider `Cc1cc(OCc2cc(C(=O)O)oc2C)c2c3c(c(=O)oc2c1)CCCC3`, for which the inhibition is 15.5% (inactive). Under `COc1ccc(C(=O)CC2C(=O)N(C)C(=O)N(C)C2=O)cc1` stands -5.13% (inactive).

On to `CCNc1nc2[nH]c(=O)c3c(c2s1)OC(N)=C(C#N)C3c1cccs1` (stereo not given), for which the inhibition is -2.41% (inactive).

What is called inhibition is the change of the read-out against control, counted positive when it falls.
